From PubChem BioAssay AID1851 (National Center for Advancing Translational Sciences (NCATS), 2009) come the findings set out here.

The campaign covered roughly 16,000 compounds. About 5,800 (36%) were called active. Another 23% or so got no clear call; they are omitted. The list shows a part of the results. Unmarked numbers belong to inactive results. Calls come from the whole dose curve; as a rule, active = well fitted curve in the direction sought with a large enough effect; inconclusive = small, poorly fitted or top-dose-only effect, or effect the other way; inactive = no such curve, though single readings can be large or run the other way.
% is set by controls: 0 for no effect and ±100 for the full control effect.

Cytochrome P450 2C19 (Homo sapiens), sequence (P33261 whole entry, looked up): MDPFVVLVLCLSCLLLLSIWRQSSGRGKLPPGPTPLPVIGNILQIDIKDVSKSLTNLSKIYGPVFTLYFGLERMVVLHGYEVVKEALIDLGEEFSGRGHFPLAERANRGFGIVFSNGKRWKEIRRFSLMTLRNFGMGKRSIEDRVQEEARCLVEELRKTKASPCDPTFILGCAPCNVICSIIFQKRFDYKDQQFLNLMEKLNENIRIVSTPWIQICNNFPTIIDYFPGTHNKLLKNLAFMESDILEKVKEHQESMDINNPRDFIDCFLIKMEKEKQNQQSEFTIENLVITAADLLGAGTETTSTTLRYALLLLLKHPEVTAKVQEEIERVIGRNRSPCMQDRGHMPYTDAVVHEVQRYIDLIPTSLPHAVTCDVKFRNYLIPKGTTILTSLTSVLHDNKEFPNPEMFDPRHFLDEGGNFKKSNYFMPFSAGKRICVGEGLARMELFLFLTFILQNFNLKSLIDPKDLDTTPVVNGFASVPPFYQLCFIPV

This assay concerns the target Cytochrome P450 2C19 (Homo sapiens) (UniProt P33261). Put plainly: Cytochrome panel assay with activity outcomes. The conditions noted are these: recombinant CYP, pro-luciferin dealkylation, luminescence, p450-cyp2c19; series mostly up to 57.1 µM; activity, negative = inhibition: at the top concentration.
For the compound `CCOC(=O)CSc1nc(-c2ccccc2)nc2ccccc12`, the AC50 was 4.47 µM (active).
Consider `Cc1noc(C)c1C(=O)N1CCC2(CCCN(C(=O)Nc3cccc(F)c3)C2)CC1`, for which the “activity, negative = inhibition” value was -29.5%.
For the compound `O=C1CC[C@](CCc2nc3ccccc3[nH]2)(c2ccccc2)C(=O)N1`, the activity, negative = inhibition is -21.5% [at 11.4 µM].
Still for that read-out and setting: in the case of `O=C(O)[C@@H](Cc1c[nH]c2ccccc12)C(=O)NO` it was 84.7% [at 11.4 µM].
Take `CC1(C)CO[C@H](CC(=O)O)CN1`: the AC50 is 5.01 µM (active).
Same read-out and setting: the value for `CCn1c(COc2ccccc2)nnc1SCC(=O)Nc1cc(OC)ccc1OC` was 2.82 µM (active).
On to `CCOc1ccc(-c2nnn(CC(=O)Nc3cc(OC)ccc3OC)n2)cc1OCC`, for which the AC50 is 5.62 µM (active).
For `CCNc1nnc(-c2ccncc2)s1`, the AC50 is 5.01 µM (active).
On the same count and under the same terms, the value for `CCN(CCCNC(=O)CC(C(=O)N1CCc2ccccc21)n1ccnc1)c1ccccc1` (centres undefined) was 0.562 µM (active).
Take `COC(=O)C/C=C\[C@@H](C)[C@@H](/C=N\O[C@@H](C)c1cn([C@H]2COC[C@H]2O)nn1)NS(=O)(=O)c1ccc(C)cc1`: the “activity, negative = inhibition” value was -9.22% [at 11.4 µM].
Regarding `COc1ccc(-n2c(C)n[nH]c2=O)cc1`, the “activity, negative = inhibition” value is -15.4%.
On to `O=C(NCC1CCC(C(=O)O)CC1)OCc1ccccc1` (centres undefined), for which the “activity, negative = inhibition” value was -23.7%.
The same measure, in the same setting: the value for `CN(C)c1ncc2nc(-c3ccc(F)cc3)c(=O)n(C[C@H]3CCCO3)c2n1` was -21.9%.
For `OC[C@@H]1O[C@H](n2cnc3c(/C=C(\O)c4ccccc4)ncnc32)[C@H](O)[C@@H]1O`, the activity, negative = inhibition was 34% [at 11.4 µM].
Same read-out and setting: in the case of `N#Cc1cccc(-c2nc3cnc(N4CCNCC4)nc3n(C3CC3)c2=O)c1` it was -6.27%.
On to `CC(C)(C)NC(=O)NC(=O)CSc1nnc2ccccn12`, for which the “activity, negative = inhibition” value is 12.4%.
On the same count and under the same terms, in the case of `CCOc1cc(CN2CCN(c3ccc(C(C)=O)cc3)CC2)ccc1OC` it was -19.8%.
Consider `CC(=O)NCCc1c(Cc2ccccc2)[nH]c2ccccc12`, for which the AC50 is 25.1 µM (active).
As for `CS(=O)(=O)Nc1cccc(-c2ccc3ncnc(N4CCNCC4)c3c2)c1`, the “activity, negative = inhibition” value is -37.5%.
`COc1ccc(CCN2C(=NC(=O)CCC(=O)O)SC3CS(=O)(=O)CC32)cc1` (centres undefined): the half-maximal activity concentration (AC50) was 14.1 µM (active).
In the case of `CN1CCN(c2ncc3nc(-c4cccs4)c(=O)n(-c4ccccc4)c3n2)CC1`, the “activity, negative = inhibition” value is 22.2%.
Same read-out and setting: in the case of `Cc1noc(C)c1C(=O)N1CCC[C@@]2(CCN(C(=O)Nc3cccc(F)c3)C2)C1` it was 5.9%.
The same measure, in the same setting: the value for `CCN1CCN(CC(=O)N2c3ccccc3CC2C)CC1` (centres undefined) was -27.5%; that for `O=C1Nc2cc(C(=O)N3CCOCC3)ccc2SC1N1CCOCC1` (centres undefined) was 10.9%.
Consider `CC(C)=CCc1c(C)nc2ccccc2c1C(=O)O`, for which the “activity, negative = inhibition” value is -28.7%.
Regarding `O=C(c1ccc2c(c1)N(Cc1ccc(F)cc1)C(=O)CS2)N1CCOCC1`, the concentration at half-maximal activity (AC50) was 7.08 µM (active).
On the same count and under the same terms, in the case of `Cc1ccc(/C(O)=C2/C(=O)C(=O)N(CCCn3ccnc3)C2c2ccccn2)cc1` (centres undefined) it was 2.82 µM (active).
For the compound `COC(=O)[C@@]1(Cc2ccc(F)cc2)[C@@H]2C(=CC(=O)[C@H]2CC(=O)C(=O)N2CCCC2)CN1C(=O)c1ccccc1`, the AC50 is 31.6 µM (active).
The same measure, in the same setting: the value for `CCc1cc2c(Sc3nc4ccccc4s3)ncnc2s1` was 2.51 µM (active).
Still for that read-out and setting: the value for `Cc1cc(Cl)ccc1OCC(=O)NCc1ccncc1` was 1.26 µM (active); that for `CCCCOc1ccc(CNn2c(C)nc3ccccc3c2=O)cc1` was 0.112 µM (active).
Take `CC1(C)O[C@H]2[C@@H](O1)[C@@H](On1nnc3ccc(Cl)cc31)O[C@@H]2[C@@H]1COC(C)(C)O1`: the activity, negative = inhibition is 17% [at 11.4 µM].
Take `N#Cc1ccc(CN2CCCC3(CCN(S(=O)(=O)c4ccccc4)CC3)C2)cc1`: the AC50 is 15.8 µM (active).
The same measure, in the same setting: the value for `CCN(CC(=O)Nc1ccc([N+](=O)[O-])cc1OC)c1ccccc1` was 5.62 µM (active).
As to `Cc1cnc(CNc2nc(-c3cccnc3)nc3ccccc23)cn1`, the “activity, negative = inhibition” value is -29.8%.
With `COC(=O)c1ccccc1N/C=C1\CCc2c(c(C)nn2-c2ccccn2)C1=O`, the AC50 is 1.26 µM (active).
Regarding `CCn1c(SCC(=O)NC(=O)NCc2ccco2)nnc1-c1cccs1`, the AC50 is 14.1 µM (active).
As for `Cn1c(=O)n(C)c2cc([N+](=O)[O-])c(N3CCN(C(=O)c4ccccc4Cl)CC3)cc21`, the half-maximal activity concentration (AC50) is 17.8 µM (active).
Take `COc1ccc(-n2c(=O)c(C)nc3cnc(N4CCNCC4)nc32)cc1`: the “activity, negative = inhibition” value is -4.91%.
Still for that read-out and setting: the value for `C[C@H]1CC(C)(C)C[C@@](OCCN2CCCCC2)(c2ccccc2)C1` was -2.08% [at 11.4 µM].
With `COc1cc(CNCc2cccs2)ccc1OCC(=O)NC(C)(C)C`, the AC50 is 14.1 µM (active).
The same measure, in the same setting: in the case of `CC(=O)Nc1sc2c(c1CN1CCN(C)CC1)CCCC2` it was 6.31 µM (active).
As for `O=C(O)C(=O)/C=C(\O)c1ccc(Br)cc1`, the “activity, negative = inhibition” value was 29% [at 11.4 µM].
On the same count and under the same terms, in the case of `CN[C@@H]1[C@H](O[C@@H]2O[C@H](CO)[C@@H](N)[C@H](O)[C@@H]2O)O[C@H]2C[C@@H](N)[C@@H](O[C@H]3[C@@H](O)[C@H](O)[C@H](N)C[C@@H]3N)O[C@H]2[C@H]1O` it was -36.8% [at 25.6 µM].
As to `CC(C(=O)NCc1ccc2c(c1)OCO2)N1c2cccc3cccc(c23)S1(=O)=O` (centres undefined), the AC50 is 0.794 µM (active).
`COc1ccc(-c2cc(C(F)F)nc(-n3nc(C)cc3C)n2)cc1`: the AC50 was 28.2 µM (active).
In the case of `CCOC(=O)N1CCN(C(=O)c2ccc3c(=O)n(-c4ccc(OC)cc4)c(=S)[nH]c3c2)CC1`, the “activity, negative = inhibition” value was -5.12%.
On the same count and under the same terms, the value for `N#C/C(=C\c1ccc(O)c(O)c1)C(=O)NCCc1ccccc1` was -40.2%.
Consider `O=C1NCCN1Cc1ccccc1F`, for which the AC50 is 20 µM (active).
